# High-throughput results as filed in PubChem.
# TRb-SRC2 inh – qHTS for Inhibitors of the Interaction of Thyroid Hormone Receptor and Steroid Receptor Coregulator 2. TRbeta-SRC2 peptide binding, fluorescence polarization; receptor liganded with 1 µM T3. AID 1469, 2008. 280,000 tested, 0.065% active. Potency, µM (series often up to 106 µM), usual class: inhibitors; further: nearly all actives have a fitted effect of over 50% in size
# Target sequence (P10828 whole entry, looked up): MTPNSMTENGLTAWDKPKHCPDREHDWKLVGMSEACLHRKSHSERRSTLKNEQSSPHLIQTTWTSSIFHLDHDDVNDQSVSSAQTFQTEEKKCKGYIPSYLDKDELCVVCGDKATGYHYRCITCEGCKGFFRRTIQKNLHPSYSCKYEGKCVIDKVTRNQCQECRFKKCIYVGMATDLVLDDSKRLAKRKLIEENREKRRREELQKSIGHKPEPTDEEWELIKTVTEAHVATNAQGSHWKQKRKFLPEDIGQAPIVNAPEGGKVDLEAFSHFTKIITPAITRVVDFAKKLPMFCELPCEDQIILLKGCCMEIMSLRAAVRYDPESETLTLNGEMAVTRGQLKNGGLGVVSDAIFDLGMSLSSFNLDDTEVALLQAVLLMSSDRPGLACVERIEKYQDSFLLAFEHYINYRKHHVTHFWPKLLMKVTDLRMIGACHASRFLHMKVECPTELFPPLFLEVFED
#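 Compounds were added to 0.6 uM TRb ligand-binding domain and 20 nM Texas Red-labeled SRC2 peptide in Tris buffer containing 1 uM T3, incubated 5 hr at ambient temperature, then read by fluorescence polarization.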
# TR SRC2 fluor cs – Total Fluorescence Counterscreen for Inhibitors of the Interaction of Thyroid Hormone Receptor and Steroid Receptor Coregulator 2. Potency, µM (top dose mostly 106 µM). AID 1479, 2009. TRb/SRC2 Texas Red total fluorescence interference. 280,000 tested, 0.29% active; active means well fitted curve in either direction with a large enough effect; inconclusive means small, poorly fitted or top-dose-only effect
#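 Flags fluorescent or light-absorbing compounds by total fluorescence, S + 2P, at 555 nm excitation and 632 nm emission. Mixture: 20 nM Texas Red SRC2 peptide, 0.6 uM human TRb LBD, 1 uM T3, 5% DMSO; compound exposure 5 h at ambient temperature.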
# Tau ThT inhib – qHTS for Inhibitors of Tau Fibril Formation, Thioflavin T Binding | 270,000 tested, 2.1% active | Microtubule-associated protein tau (Homo sapiens), P10636 | Potency, µM (highest dose often 57.4 µM), hits mostly inhibitors | recombinant tau K18 P301L, heparin-induced fibrillization, ThT fluorescence; further: nearly all actives have a fitted effect of over 55% in size
# Target sequence (P10636 561-689 P618L limits assumed): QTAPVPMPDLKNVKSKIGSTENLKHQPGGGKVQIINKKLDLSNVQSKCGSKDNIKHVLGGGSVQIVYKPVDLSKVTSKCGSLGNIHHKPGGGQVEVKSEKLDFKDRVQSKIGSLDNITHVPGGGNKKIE
#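 Tau K18 P301L fragment (15 uM unlabeled plus 0.24 uM Alexa 594-labeled) in 100 mM sodium acetate pH 7 with compound, fibrillization induced by 20 uM heparin for 6 hr at 37 C. Thioflavin T (30 uM) added, fluorescence read after 1 hr (ex 450, em 510 nm).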
# Tau fluor counter – Counterscreen qHTS for Inhibitors of Tau Fibril Formation, Fluorescence Polarization; tau K18 P301L (four-repeat tau fragment) Alexa594 fluorescence, heparin fibrillization; Potency, µM (doses to about 57.7 µM); 280,000 tested, 0.93% active; AID 1463, 2008; further: nearly all actives have a fitted effect of over 55% in size
#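 Human K18 P301L tau (15 uM unlabeled plus 0.24 uM Alexa 594-labeled, final) in 100 mM sodium acetate pH 7 was mixed with compound and 20 uM heparin and incubated 6 hr at 37 C.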
# PNC inhibitor – High Content Assay for Compounds that inhibit the Assembly of the Perinucleolar Compartment. PC3M PTB-GFP, PNC prevalence imaging, 16 h; hits give low values. activity change (PNC), negative = inhibition, % at 10 µM. 140,000 tested, 3.1% active. AID 2417, 2010;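 active means readout at or below -70, meaning at least 70% loss of cells showing the perinucleolar compartment, a nuclear body marking cancer cells; inconclusive means readout between -30 and a set limit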
#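 Compounds are pinned in duplicate onto adhered PC3M cells stably expressing GFP-tagged PTB and incubated 16 h at 37 C. Cells are then fixed, nuclei stained with Hoechst, and PNC-positive cells counted.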
# Tau fibril FP – qHTS for Inhibitors of Tau Fibril Formation, Fluorescence Polarization. K18 P301L tau heparin fibrillization, Alexa594 FP, 6 h. Potency, µM (doses to about 57.7 µM), usual class: inhibitors. 280,000 tested, 0.39% active; further: nearly all actives have a fitted effect of over 55% in size
#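 Steps: dispense K18 P301L tau (15 uM plus 0.24 uM Alexa 594 tracer, final) in pH 7 sodium acetate; add compound; add heparin (20 uM final); incubate 6 hr, 37 C; add ThT (30 uM final); after 1 hr ambient, read FP.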
# A number is an active result; 0 = inactive; ? = inconclusive; - = not tested or not shown; ! = repeats disagree; [ ] = dose if it differs, or a comment. Shown are actives, neighbours in structure and some others; about 4.6% of the full set was active somewhere. Unless noted, the call rests on the fitted dose curve; in most records, active means well fitted curve in the direction sought with a large enough effect; inconclusive means small, poorly fitted or top-dose-only effect, or another doubt; inactive means no such curve, though single readings can be large; an effect the other way counts as inactive or inconclusive.
SMILES,TRb-SRC2 inh,TR SRC2 fluor cs,Tau ThT inhib,Tau fluor counter,PNC inhibitor,Tau fibril FP
Cc1ccc(Oc2nc3c(c(=O)n(Cc4ccccc4F)c(=O)n3C)n2C)cc1,0,0,0,0,-85,0
Cn1c(=O)c2c3c(sc2n2cnnc12)CCC3,0,0,0,0,?,0
COC(=O)c1cc2oc3ccccc3c2n1Cc1cc(C)ccc1C,0,22.4µM[quencher],0,0,-,0
COc1c(Cl)cc(C(=O)Nc2cccc(-c3nc4ccccc4[nH]3)c2)cc1Cl,0,0,?,?,-,22µM
CN1C(=CC=C2C=C(I)C(=O)C(I)=C2)C(C)(C)c2ccccc21,?,?,2.2µM,0.71µM[fluorescent],-,?
COc1ccc(OC)c(C2/C(=C(/O)c3ccc(C)cc3)C(=O)C(=O)N2Cc2ccco2)c1 (stereo not given),0,0,0,0,?,0
N#Cc1cc(Oc2cccc3cccnc23)c(-n2nnc3ccccc32)cc1C#N,0,0,0,16µM[quencher],0,0
COc1ccc(OCC(O)CN2CCN(c3ncccn3)CC2)cc1 (stereo not given),0,0,0,0,-122,0
CCCc1[nH]nc2c1C(c1ccc(OCCN3CCOCC3)c(OC)c1)C(C#N)=C(N)O2 (stereo not given),0,0,0,0,0,0
c1ccc(-c2nnnc3ccccc23)cc1,0,0,0,0,?,0
CCOCCCNC1=C(Cl)C(=O)c2ccccc2C1=O,0,0,16µM,?,-,?
CCOC(=O)C1=C(O)/C(=C\c2ccc(OC)c(OC)c2)N=C1C,0,0,?,0,0,?
COc1cc(NC(=O)c2cc3cc4cc(OC)ccc4nc3o2)cc(OC)c1,0,0,?,0,-,0
CSC1=C(C#N)C(c2ccccc2Cl)C2=C(CCCC2=O)N1 (stereo not given),0,0,0,0,0,0
CC(C)CNC1=CC(=O)CC(c2ccco2)C1 (stereo not given),0,0,28.2µM,0,-80.9,?
O=C(Nc1ccc(OCc2ccccc2)cc1)c1ccccc1,0,0,0,0,-,0
COc1ccc(S(=O)(=O)Nc2ccccc2-c2nnn(CC(=O)Nc3ccccc3OC)n2)cc1,0,0,0,?,?,?
Cn1c(=NC(=O)C(C)(C)C)sc2cccc(F)c21,0,0,0,0,-,0
O=C(NC1CCCC1)c1sc(=S)n2c1[nH]c(=O)c1ccccc12,0,0,16µM,?,0,0
CCS(=O)(=O)N1CCc2cc(C(=O)NCc3ccccc3)ccc21,0,0,0,0,-,0
Cc1cc(C)nc(/N=C2\NC(=O)CC(C(=O)O)N2c2cccc(Cl)c2)n1 (stereo not given),0,0,0,0,-,0
COc1cc(C(=O)N/N=C/c2cc([N+](=O)[O-])cs2)cc(OC)c1OC,0,0,0,0,-103,0
Cc1cc(OCc2ccc(C(=O)n3cccn3)o2)ccc1Cl,0,0,?,0,-119,0
CC(C)OC(=O)c1ccc(COC(=O)c2cccc(-c3nnc(-c4ccccc4)o3)c2)cc1,0,0,0,0,?,0
Cn1c(N/N=C/c2cccs2)cc(=O)n(C)c1=O,0,0,?,0,0,0
SMILES,TRb-SRC2 inh,TR SRC2 fluor cs,Tau ThT inhib,Tau fluor counter,PNC inhibitor,Tau fibril FP
CC(=O)C1=C(C)NC2=C(C(=O)c3ccccc32)C1c1ccccc1 (stereo not given),0,0,18µM,?,-,0
Oc1c(/C=C/C=C/C=Nc2ccccc2)sc(=S)n1Cc1ccccc1,0,0,1.78µM,?,-,?
Cc1ccc(-n2c(CCC(=O)O)ccc2-c2cccs2)cc1C,0,0,?,0,0,0
CC1=CC(=O)c2ccccc2C1=O,0,0,5µM,7.1µM[quencher],0,?
CCN(CC)c1ccc(NC(=O)c2sc3nc4c(cc3c2N)CN(C)CC4)cc1,0,0,1.3µM,?,-,?
CCOC(=O)c1cc2c(=O)n3ccccc3nc2n(Cc2ccco2)c1=NC(=O)c1ccccc1OC,0,0,?,0,-,0
O=C(Nc1nnc(S(=O)(=O)Nc2ccccc2)s1)c1ccccc1Cl,0,0,?,0,-,0
O=C(O)c1ccccc1-c1ccc(/C=c2\sc3nc4cc(Br)cnc4n3c2=O)o1,0,0,?,0,?,?
COc1ccc(CCNC(=O)Cn2c(=O)nc(-c3ccccc3)c3cc(Cl)ccc32)cc1OC,0,0,0,0,-,0
CCOc1ccc2nc(NS(C)(=O)=O)sc2c1,0,0,?,0,0,0
COCCn1nnnc1CN(Cc1ccco1)Cc1cc2cc3c(cc2[nH]c1=O)OCO3,0,0,0,0,0,0
Cc1[nH]n(-c2ccccc2)c(=O)c1/C=C1\C=NN=C1c1ccccc1,0,0,?,?,-,0
CCCc1cc(-c2n[nH]c(C)c2-c2ccc(C(=O)OCC)o2)c(O)cc1O,0,0,0,14.1µM[quencher],?,?
CC(=O)C(C(C)=O)c1c(Cl)c(O)c(O)c2c(C(=O)c3ccccc3)coc12,0,0,16µM,?,0,?
COc1cc2c(C=O)c3c4c(cc(OC)c(OC)c4c2cc1OC)CCN3C,0,0,14µM,?,-,0
CC(=O)c1cnc2cc(-c3ccc(C)cc3)nn2c1C,0,0,0,0,-100,0
COc1ccc(CCn2c(NN=C(C)C)nc3c2c(=O)[nH]c(=O)n3C)cc1,0,0,22.4µM,?,-,?
COc1ccc(Nc2ncc(C(=O)Nc3ccc(F)cc3F)c3ccccc23)cc1,0,0,?,11µM[quencher],-,?
CCCCn1c(N)c(N(CCC(C)C)C(=O)COC(=O)c2ccco2)c(=O)[nH]c1=O,0,0,0,0,?,0
COC(=O)c1ccc(N2CCC(c3cc(-c4ccc(OC)cc4)n[nH]3)CC2)c([N+](=O)[O-])c1,0,0,3.55µM,?,0,?
O=C(O/N=C(\c1ccccc1)c1ccccn1)c1ccc(Cl)c(Cl)c1,0,0,0,0,-107,0
CC1=C(C)C(=O)N(c2ccccn2)C1=O,0,0,0,0,?,0
COC(=O)C1=C(C)N=C2SCCC(=O)N2C1c1ccc(OC(=O)c2ccco2)cc1 (stereo not given),0,0,0,0,0,0
